Source: PubChem BioAssay (NCI)
About 79,000 compounds went through this panel and 15% of them were active in at least one assay; those are over-represented in the sample as a whole. Activity calls are given as the source filed them. No stated cut-off is given here; in the data, active means growth inhibition above about 70%; inactive means the rest.

Assays:
[1] = NCI Yeast Anticancer Drug Screen. Data for the rad52 strain (AID 147);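 further: 0% = growth of vehicle-treated control cultures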; conditions: S. cerevisiae rad52 mutant growth inhibition, stronger effect = higher value
Summary of the method: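 Read-out: growth inhibition versus vehicle-treated controls. Cells were a DNA repair-deficient yeast strain treated with compounds.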

[2] = NCI Yeast Anticancer Drug Screen. Data for the wt1 strain (AID 149);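 further: 0% = growth of vehicle-treated wt1 cultures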; conditions: S. cerevisiae wt1 strain (SPY 50644) growth inhibition, stronger effect = higher value
Summary of the method: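 Measured: growth of wt1 yeast under compound versus vehicle treatment, reported as inhibition.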

[3] = NCI Yeast Anticancer Drug Screen. Data for the rad50EPP+ strain (AID 151);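 further: 0% = growth of vehicle-treated control cultures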; conditions: S. cerevisiae rad50 mutant strain, stronger effect = higher value
Summary of the method: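 Growth inhibition read against vehicle controls in rad50EPP+ yeast, a strain altered in DNA damage repair, after compound exposure.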

[4] = NCI Yeast Anticancer Drug Screen. Data for the mgt1 strain (AID 153); conditions: S. cerevisiae mgt1 mutant growth inhibition, stronger effect = higher value
Summary of the method: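 mgt1 yeast grown with test compound; read-out is growth inhibition versus vehicle-treated cultures.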

[5] = NCI Yeast Anticancer Drug Screen. Data for the rad50 strain (AID 155);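 further: 0% = growth of vehicle-only cultures of the same strain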; conditions: S. cerevisiae rad50 strain growth inhibition, stronger effect = higher value
Summary of the method: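 Growth of the mutant yeast was measured after compound exposure and referenced to vehicle-treated cultures.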

[6] = NCI Yeast Anticancer Drug Screen. Data for the mec2-1 strain (AID 157); conditions: S. cerevisiae mec2-1 strain, stronger effect = higher value
Summary of the method: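 Yeast mec2-1 mutant treated with compound. Readout: growth inhibition vs vehicle controls.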

[7] = NCI Yeast Anticancer Drug Screen. Data for the rad14 strain (AID 159);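 further: 0% = growth of vehicle-treated control cultures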; conditions: S. cerevisiae rad14 strain growth inhibition, stronger effect = higher value
Summary of the method: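 Here, inhibition of yeast growth was measured after compound exposure, using a strain with a genetic defect in DNA damage repair and vehicle-treated cultures as the reference.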

[8] = NCI Yeast Anticancer Drug Screen. Data for the sgs1 mgt1 strain (AID 161);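 further: 0% = growth of cultures given vehicle only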; conditions: S. cerevisiae sgs1 mgt1 strain, stronger effect = higher value
Summary of the method: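 Test agents were incubated with a DNA-repair-mutant yeast strain. Growth was then read and compared against vehicle-treated controls.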

[9] = NCI Yeast Anticancer Drug Screen. Data for the CLN2oe strain (AID 163);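 further: 0% = growth of vehicle-only control cultures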; conditions: S. cerevisiae CLN2oe strain, stronger effect = higher value
Summary of the method: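 Read-out: yeast growth inhibition, expressed relative to vehicle-only controls. The strain bears an engineered cell-cycle alteration.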

[10] = NCI Yeast Anticancer Drug Screen. Data for the cln2 rad14 strain (AID 165);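 further: 0% = growth equal to vehicle treated cultures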; conditions: S. cerevisiae cln2 rad14 strain, stronger effect = higher value
Summary of the method: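 cln2 rad14 yeast strain; compound exposure; growth inhibition read vs vehicle controls.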

[11] = NCI Yeast Anticancer Drug Screen. Data for the wt2 strain (AID 169);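 further: 0% = growth of vehicle-treated yeast cultures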; conditions: S. cerevisiae wt2 strain growth inhibition, stronger effect = higher value
Summary of the method: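 Read-out: growth inhibition versus vehicle-treated control cultures after compound exposure of the yeast strain.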

[12] = NCI Yeast Anticancer Drug Screen. Data for the mlh1 strain (AID 171);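 further: 0% = growth of vehicle-treated control cultures of the same strain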; conditions: S. cerevisiae mlh1 strain growth inhibition, stronger effect = higher value
Summary of the method: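 Read-out: growth inhibition versus vehicle controls. Strain: engineered yeast with a defined DNA repair or cell cycle defect, compound-treated.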

[13] = NCI Yeast Anticancer Drug Screen. Data for the sgs1 strain (AID 173);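 further: 0% = growth of vehicle-only control cultures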; conditions: S. cerevisiae sgs1 mutant, stronger effect = higher value
Summary of the method: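 Read-out: yeast growth inhibition relative to vehicle controls, following compound exposure of a strain with a defined DNA repair/cell cycle alteration.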

[14] = NCI Yeast Anticancer Drug Screen. Data for the mlh1 rad18 strain (AID 175); conditions: S. cerevisiae mlh1 rad18 strain growth inhibition, stronger effect = higher value
Summary of the method: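 Yeast w/ defined DNA-repair lesions; compound exposure; growth vs vehicle controls → % inhibition.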

[15] = NCI Yeast Anticancer Drug Screen. Data for the rad18 strain (AID 177); conditions: S. cerevisiae rad18 mutant growth inhibition, stronger effect = higher value
Summary of the method: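 Readout: growth inhibition vs vehicle controls. Cells: genetically altered yeast strain, DNA repair defect.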

[16] = NCI Yeast Anticancer Drug Screen. Data for the bub3 strain (AID 167); conditions: S. cerevisiae bub3 mutant strain, stronger effect = higher value
Summary of the method: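 Whole-cell yeast assay. The mutant strain was incubated with compounds, and growth inhibition was determined by comparison with vehicle-treated cells.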

[17] = at 5.0 µM (retest, dose inferred, filed as 0.5)
[18] = at 50.0 µM (retest, dose inferred, filed as 5.0)

Measured: growth inhibition

CCCCCCCCCCCCCCCCCC(=O)NCCCN(C)C
active: [1]; at 33.0 µM 97% | [1]; at 100.0 µM 97% | [2]; at 33.0 µM 98% | [2]; at 100.0 µM 97% | [3]; at 33.0 µM 96% | [3]; at 100.0 µM 96% | [4]; at 33.0 µM 98% | [4]; at 100.0 µM 98% | [5]; at 33.0 µM 94% | [5]; [18] 98% | [5]; at 50.0 µM 92.2% | [5]; at 100.0 µM 96% | [6]; at 33.0 µM 98% | [6]; [18] 98% | [6]; at 50.0 µM 93.8% | [6]; at 100.0 µM 98% | [7]; at 33.0 µM 97% | [7]; at 100.0 µM 97% | [8]; [18] 97% | [8]; at 50.0 µM 93.2% | [9]; at 33.0 µM 97% | [9]; at 100.0 µM 97% | [10]; [18] 97% | [10]; at 50.0 µM 92% | [11]; at 33.0 µM 97% | [11]; at 100.0 µM 98% | [12]; at 33.0 µM 97% | [12]; at 100.0 µM 97% | [13]; at 33.0 µM 96% | [13]; at 100.0 µM 97% | [14]; [18] 99% | [14]; at 50.0 µM 92.5% | [15]; at 33.0 µM 97% | [15]; at 100.0 µM 97%
inactive: [1]; at 1.2 µM -47% | [1]; at 3.7 µM -39% | [1]; at 11.0 µM -44% | [2]; at 1.2 µM -51% | [2]; at 3.7 µM -58% | [2]; at 11.0 µM -56% | [3]; at 1.2 µM -37% | [3]; at 3.7 µM -43% | [3]; at 11.0 µM 33% | [4]; at 1.2 µM -13% | [4]; at 3.7 µM -11% | [4]; at 11.0 µM -19% | [5]; at 1.2 µM -27% | [5]; at 3.7 µM -11% | [5]; [17] 33% | [5]; at 11.0 µM -17% | [6]; at 1.2 µM -31% | [6]; at 3.7 µM -31% | [6]; [17] 50% | [6]; at 11.0 µM -45% | [7]; at 1.2 µM -31% | [7]; at 3.7 µM -29% | [7]; at 11.0 µM -40% | [8]; [17] -32% | [9]; at 1.2 µM -35% | [9]; at 3.7 µM -37% | [9]; at 11.0 µM -80% | [10]; [17] 17% | [11]; at 1.2 µM -29% | [11]; at 3.7 µM -27% | [11]; at 11.0 µM -37% | [12]; at 1.2 µM -21% | [12]; at 3.7 µM -35% | [12]; at 11.0 µM -44% | [13]; at 1.2 µM -5% | [13]; at 3.7 µM -13% | [13]; at 11.0 µM -13% | [14]; [17] 36% | [15]; at 1.2 µM -32% | [15]; at 3.7 µM -32% | [15]; at 11.0 µM -12%

CC(C)(C)N=C(NO)c1ccccc1
active: [5]; at 50.0 µM 70.2% | [8]; at 50.0 µM 74% | [13]; at 100.0 µM 76% | [14]; [18] 76% | [14]; at 50.0 µM 81.4%
inactive: [1]; at 1.2 µM 0% | [1]; at 3.7 µM 1% | [1]; at 11.0 µM 8% | [1]; at 33.0 µM 25% | [1]; at 100.0 µM 68% | [2]; at 1.2 µM 0% | [2]; at 3.7 µM 0% | [2]; at 11.0 µM 5% | [2]; at 33.0 µM 8% | [2]; at 100.0 µM 45% | [3]; at 1.2 µM 0% | [3]; at 3.7 µM 3% | [3]; at 11.0 µM 14% | [3]; at 33.0 µM 35% | [3]; at 100.0 µM 63% | [4]; at 1.2 µM -2% | [4]; at 3.7 µM 1% | [4]; at 11.0 µM 2% | [4]; at 33.0 µM 27% | [4]; at 100.0 µM 57% | [5]; at 1.2 µM -2% | [5]; at 3.7 µM -1% | [5]; [17] -6% | [5]; at 11.0 µM 2% | [5]; at 33.0 µM 14% | [5]; [18] 41% | [5]; at 100.0 µM 55% | [6]; at 1.2 µM -3% | [6]; at 3.7 µM 0% | [6]; [17] -2% | [6]; at 11.0 µM 2% | [6]; at 33.0 µM 12% | [6]; [18] 2% | [6]; at 50.0 µM 2.9% | [6]; at 100.0 µM 53% | [7]; at 1.2 µM -3% | [7]; at 3.7 µM -3% | [7]; at 11.0 µM 0% | [7]; at 33.0 µM 10% | [7]; at 100.0 µM 46% | [8]; [17] 7% | [8]; [18] 55% | [10]; [17] 8% | [10]; [18] 49% | [10]; at 50.0 µM 43.7% | [16]; at 1.2 µM -6% | [16]; at 3.7 µM -9% | [16]; [17] -11% | [16]; at 11.0 µM -4% | [16]; at 33.0 µM -9% | [16]; [18] 42% | [16]; at 50.0 µM 0.3% | [16]; at 100.0 µM 27% | [11]; at 1.2 µM 1% | [11]; at 3.7 µM 1% | [11]; at 11.0 µM 8% | [11]; at 33.0 µM 20% | [11]; at 100.0 µM 67% | [12]; at 1.2 µM 3% | [12]; at 3.7 µM 1% | [12]; at 11.0 µM 7% | [12]; at 33.0 µM 20% | [12]; at 100.0 µM 64% | [13]; at 1.2 µM 1% | [13]; at 3.7 µM 7% | [13]; at 11.0 µM 14% | [13]; at 33.0 µM 39% | [14]; [17] 3%
